Of roughly 8,800 targets only a part is listed; those with a hit were picked by preference. About 0.5% of all pairs of compound and target were hits. A number with no mark means an inactive call.
The targets below were run with C1=CC=C(C=C1)[C@H](COC2=CC3=C(C=C2)NC(=O)N3)NC(=O)C4=CC=CN(C4=O)CC5=CC(=C(C=C5)F)F (assay: log2 fold change, soluble protein after heating vs DMSO (PISA); higher = thermal stabilisation; K562 lysate, 10 uM; active = over 0.2 and 3.5 SD of the protein, either way, in both replicates (recomputed)).
Outline: (§1)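 The values are log-two fold changes in thermal stability compared with solvent controls and come from duplicates. They were obtained by TMTpro 16plex LC-MS/MS, with channel sums equalised, on the supernatant after 21,000xg for 90 min. That supernatant came from crude K562 extract at 1 mg/mL protein treated with 10 μM compound for 30 min, heated for 3 min across 48°C-58°C, pooled and brought to 0.5% NP-40 at 4°C.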

Sequence of UniProt Q14C86 (Q14C86 whole entry, looked up): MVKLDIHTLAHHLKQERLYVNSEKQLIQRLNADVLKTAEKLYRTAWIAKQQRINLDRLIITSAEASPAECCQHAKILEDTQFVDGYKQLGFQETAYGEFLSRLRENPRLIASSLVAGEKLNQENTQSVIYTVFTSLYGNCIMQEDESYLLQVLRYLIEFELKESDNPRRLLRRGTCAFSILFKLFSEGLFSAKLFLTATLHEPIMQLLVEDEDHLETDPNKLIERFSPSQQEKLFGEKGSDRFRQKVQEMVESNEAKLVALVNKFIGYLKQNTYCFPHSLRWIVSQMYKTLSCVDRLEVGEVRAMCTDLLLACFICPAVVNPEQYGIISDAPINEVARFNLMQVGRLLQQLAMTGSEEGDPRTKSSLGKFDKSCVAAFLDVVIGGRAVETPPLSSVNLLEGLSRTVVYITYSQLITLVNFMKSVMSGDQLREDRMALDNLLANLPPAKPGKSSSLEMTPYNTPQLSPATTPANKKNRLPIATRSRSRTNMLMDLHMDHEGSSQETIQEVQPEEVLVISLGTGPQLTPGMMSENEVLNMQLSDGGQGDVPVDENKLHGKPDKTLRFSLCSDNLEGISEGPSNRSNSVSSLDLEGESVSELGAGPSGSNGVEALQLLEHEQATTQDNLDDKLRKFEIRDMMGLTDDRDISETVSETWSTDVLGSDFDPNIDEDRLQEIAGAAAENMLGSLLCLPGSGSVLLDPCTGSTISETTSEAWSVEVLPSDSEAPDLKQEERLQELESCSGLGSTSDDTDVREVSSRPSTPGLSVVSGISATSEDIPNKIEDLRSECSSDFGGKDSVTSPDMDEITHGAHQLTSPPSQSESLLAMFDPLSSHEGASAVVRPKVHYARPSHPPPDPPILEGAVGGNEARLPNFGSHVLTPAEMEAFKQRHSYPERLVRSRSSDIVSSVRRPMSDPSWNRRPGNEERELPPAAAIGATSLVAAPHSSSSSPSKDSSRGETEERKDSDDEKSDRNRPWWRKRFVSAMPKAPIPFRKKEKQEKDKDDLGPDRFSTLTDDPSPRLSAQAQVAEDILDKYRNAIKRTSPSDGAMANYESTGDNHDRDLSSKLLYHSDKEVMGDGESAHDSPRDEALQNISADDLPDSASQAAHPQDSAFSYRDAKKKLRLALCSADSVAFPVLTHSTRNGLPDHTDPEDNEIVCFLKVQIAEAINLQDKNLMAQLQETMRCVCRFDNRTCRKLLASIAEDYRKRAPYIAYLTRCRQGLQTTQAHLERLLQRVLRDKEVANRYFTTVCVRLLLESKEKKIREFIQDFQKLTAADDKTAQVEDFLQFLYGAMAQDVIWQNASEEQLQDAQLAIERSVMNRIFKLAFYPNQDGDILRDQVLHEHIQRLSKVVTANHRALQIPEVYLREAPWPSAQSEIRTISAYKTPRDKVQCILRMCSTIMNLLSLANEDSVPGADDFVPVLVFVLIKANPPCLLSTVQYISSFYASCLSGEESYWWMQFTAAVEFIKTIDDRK
Sequence of UniProt Q8IV48 (Q8IV48 whole entry, looked up): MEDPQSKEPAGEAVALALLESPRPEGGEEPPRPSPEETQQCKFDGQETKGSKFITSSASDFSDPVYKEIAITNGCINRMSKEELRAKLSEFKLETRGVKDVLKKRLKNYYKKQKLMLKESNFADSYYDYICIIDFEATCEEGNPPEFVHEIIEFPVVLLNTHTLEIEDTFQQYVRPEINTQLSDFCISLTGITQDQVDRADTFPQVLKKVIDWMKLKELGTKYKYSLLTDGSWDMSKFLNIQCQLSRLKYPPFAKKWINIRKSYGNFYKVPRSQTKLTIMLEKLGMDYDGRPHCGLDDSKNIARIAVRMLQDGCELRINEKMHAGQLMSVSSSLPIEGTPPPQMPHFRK
Sequence of UniProt O15117 (O15117 whole entry, looked up): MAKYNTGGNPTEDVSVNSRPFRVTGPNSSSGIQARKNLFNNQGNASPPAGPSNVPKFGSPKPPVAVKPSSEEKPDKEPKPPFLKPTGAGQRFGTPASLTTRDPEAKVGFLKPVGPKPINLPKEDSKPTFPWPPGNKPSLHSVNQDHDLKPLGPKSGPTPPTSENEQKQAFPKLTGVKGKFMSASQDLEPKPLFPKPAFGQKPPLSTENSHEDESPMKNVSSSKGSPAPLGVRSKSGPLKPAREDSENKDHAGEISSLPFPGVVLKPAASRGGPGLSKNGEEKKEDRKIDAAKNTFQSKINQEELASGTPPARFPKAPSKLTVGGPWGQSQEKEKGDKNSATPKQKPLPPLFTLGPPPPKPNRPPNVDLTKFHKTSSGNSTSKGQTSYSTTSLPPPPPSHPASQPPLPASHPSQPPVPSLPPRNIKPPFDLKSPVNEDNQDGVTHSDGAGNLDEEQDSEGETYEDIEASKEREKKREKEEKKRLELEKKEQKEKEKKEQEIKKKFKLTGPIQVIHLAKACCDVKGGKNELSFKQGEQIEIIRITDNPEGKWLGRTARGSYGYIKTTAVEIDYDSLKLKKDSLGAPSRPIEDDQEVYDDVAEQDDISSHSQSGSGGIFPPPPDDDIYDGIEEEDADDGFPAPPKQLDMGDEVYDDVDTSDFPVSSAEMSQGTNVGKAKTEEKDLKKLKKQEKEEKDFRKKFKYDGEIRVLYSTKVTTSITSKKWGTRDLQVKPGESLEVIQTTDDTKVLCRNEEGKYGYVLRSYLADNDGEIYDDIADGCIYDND
Sequence of UniProt P23919 (P23919 whole entry, looked up): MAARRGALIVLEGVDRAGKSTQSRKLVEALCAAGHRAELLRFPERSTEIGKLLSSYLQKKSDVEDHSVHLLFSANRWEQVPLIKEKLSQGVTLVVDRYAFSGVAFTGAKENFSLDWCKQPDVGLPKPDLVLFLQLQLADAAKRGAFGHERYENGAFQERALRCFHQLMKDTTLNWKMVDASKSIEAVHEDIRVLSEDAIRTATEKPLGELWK
Sequence of UniProt Q13144 (Q13144 whole entry, looked up): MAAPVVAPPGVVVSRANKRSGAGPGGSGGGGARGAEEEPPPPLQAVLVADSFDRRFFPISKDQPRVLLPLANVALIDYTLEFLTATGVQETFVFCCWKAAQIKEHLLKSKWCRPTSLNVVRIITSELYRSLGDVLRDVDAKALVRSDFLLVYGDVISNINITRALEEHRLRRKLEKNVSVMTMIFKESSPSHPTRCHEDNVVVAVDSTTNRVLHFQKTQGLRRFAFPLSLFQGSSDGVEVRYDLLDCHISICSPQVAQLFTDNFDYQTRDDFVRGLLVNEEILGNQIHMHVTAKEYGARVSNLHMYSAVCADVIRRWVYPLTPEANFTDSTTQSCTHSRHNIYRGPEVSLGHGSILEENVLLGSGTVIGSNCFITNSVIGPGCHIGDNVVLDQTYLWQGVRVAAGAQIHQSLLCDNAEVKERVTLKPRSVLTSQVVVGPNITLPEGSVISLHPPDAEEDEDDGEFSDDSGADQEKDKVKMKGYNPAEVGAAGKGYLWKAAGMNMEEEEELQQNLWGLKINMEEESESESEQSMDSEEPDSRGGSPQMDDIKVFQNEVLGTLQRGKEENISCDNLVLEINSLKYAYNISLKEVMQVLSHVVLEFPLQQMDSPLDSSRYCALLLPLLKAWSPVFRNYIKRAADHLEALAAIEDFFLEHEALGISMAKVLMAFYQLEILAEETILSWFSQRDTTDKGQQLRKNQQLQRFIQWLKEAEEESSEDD
Sequence of UniProt P35916 (P35916 whole entry, looked up): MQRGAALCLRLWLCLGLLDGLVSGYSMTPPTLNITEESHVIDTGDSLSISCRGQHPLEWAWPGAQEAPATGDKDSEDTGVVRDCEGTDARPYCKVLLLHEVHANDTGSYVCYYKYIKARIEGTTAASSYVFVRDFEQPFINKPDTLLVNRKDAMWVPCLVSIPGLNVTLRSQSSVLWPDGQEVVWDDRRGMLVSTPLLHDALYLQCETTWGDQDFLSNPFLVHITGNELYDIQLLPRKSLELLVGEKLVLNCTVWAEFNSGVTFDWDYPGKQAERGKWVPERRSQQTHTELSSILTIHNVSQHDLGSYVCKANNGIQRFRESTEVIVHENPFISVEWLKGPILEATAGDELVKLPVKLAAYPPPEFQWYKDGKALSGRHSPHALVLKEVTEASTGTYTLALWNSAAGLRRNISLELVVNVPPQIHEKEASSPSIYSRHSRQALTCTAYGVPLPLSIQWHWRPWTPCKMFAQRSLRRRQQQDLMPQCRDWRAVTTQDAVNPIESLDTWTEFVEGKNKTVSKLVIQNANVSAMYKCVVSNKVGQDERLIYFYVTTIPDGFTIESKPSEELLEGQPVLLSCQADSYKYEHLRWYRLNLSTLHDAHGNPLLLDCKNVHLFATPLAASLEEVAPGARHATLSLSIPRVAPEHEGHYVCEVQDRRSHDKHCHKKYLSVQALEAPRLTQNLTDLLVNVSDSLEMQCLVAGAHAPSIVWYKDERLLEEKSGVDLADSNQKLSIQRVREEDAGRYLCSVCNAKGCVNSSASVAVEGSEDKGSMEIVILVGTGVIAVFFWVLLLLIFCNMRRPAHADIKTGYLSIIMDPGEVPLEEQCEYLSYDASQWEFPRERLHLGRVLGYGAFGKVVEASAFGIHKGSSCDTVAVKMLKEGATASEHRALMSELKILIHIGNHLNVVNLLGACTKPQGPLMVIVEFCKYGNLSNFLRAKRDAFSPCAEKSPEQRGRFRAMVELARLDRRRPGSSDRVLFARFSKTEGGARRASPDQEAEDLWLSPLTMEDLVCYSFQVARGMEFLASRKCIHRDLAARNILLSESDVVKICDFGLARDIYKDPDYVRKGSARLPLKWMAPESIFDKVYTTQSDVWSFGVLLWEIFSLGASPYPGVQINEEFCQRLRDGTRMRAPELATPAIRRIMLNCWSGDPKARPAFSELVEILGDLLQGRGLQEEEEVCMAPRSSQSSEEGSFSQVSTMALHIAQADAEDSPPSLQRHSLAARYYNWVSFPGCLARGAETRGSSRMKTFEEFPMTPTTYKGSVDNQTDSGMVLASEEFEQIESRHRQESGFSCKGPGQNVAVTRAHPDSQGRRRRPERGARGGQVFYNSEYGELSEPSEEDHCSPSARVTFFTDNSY
Sequence of UniProt Q9NPA8 (Q9NPA8 whole entry, looked up): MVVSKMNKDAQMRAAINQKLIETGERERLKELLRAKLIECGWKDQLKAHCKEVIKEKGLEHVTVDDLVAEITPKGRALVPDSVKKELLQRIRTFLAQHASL

Point of comparison: ERI1 (UniProt Q8IV48), log2 fold change 0.071. Against it:
- ENY2 (UniProt Q9NPA8) — within 0.2 log units, 0.033
- DTYMK (UniProt P23919) — within 0.2 log units, -0.041
- GALNT2 (UniProt Q10471) — within 0.2 log units, 0.018
- EPB41 (UniProt P11171) — within 0.2 log units, -0.004
- GATAD2A isoform 3 (UniProt Q86YP4) — within 0.2 log units, -0.01
- FYB1 isoform 3 (UniProt O15117) — within 0.2 log units, 0.011
- EIF2B5 (UniProt Q13144) — within 0.2 log units, -0.03
- GBF1 (UniProt Q92538) — within 0.2 log units, -0.044
- EXO5 (UniProt Q9H790) — within 0.2 log units, 0.033
- GGA2 (UniProt Q9UJY4) — within 0.2 log units, -0.055
- DTWD1 (UniProt Q8N5C7) — within 0.2 log units, -0.003
- GAPVD1 (UniProt Q14C86) — within 0.2 log units, 0.036
- GGT7 (UniProt Q9UJ14) — lower, -0.138
- GAMT (UniProt Q14353) — within 0.2 log units, -0.025
- FLT4 (UniProt P35916) — within 0.2 log units, 0.006
- FBXO30 (UniProt Q8TB52) — within 0.2 log units, -0.034
- G6PD isoform 2 (UniProt P11413) — within 0.2 log units, 0.023
- ELF2 (UniProt Q15723) — lower, -0.162
- DYNC1I2 isoform 5 (UniProt Q13409) — within 0.2 log units, 0.049
- ESYT2 (UniProt H7BXI1) — within 0.2 log units, 0.004
- FXR1 (UniProt P51114) — within 0.2 log units, -0.028
- GIGYF2 (UniProt Q6Y7W6) — within 0.2 log units, 0.047
- EXOC2 (UniProt Q96KP1) — within 0.2 log units, -0.01
- DST (UniProt Q03001) — within 0.2 log units, -0.002
- GAPVD1 isoform 6 (UniProt Q14C86) — within 0.2 log units, -0.013
- ENGASE (UniProt Q8NFI3) — within 0.2 log units, 0.042
- EGLN1 (UniProt Q9GZT9) — within 0.2 log units, 0.095
- EDC4 (UniProt Q6P2E9) — within 0.2 log units, -0.026
- EMC7 (UniProt Q9NPA0) — within 0.2 log units, 0.01
- FNTB (UniProt P49356) — within 0.2 log units, 0.023
- ERAL1 (UniProt O75616) — within 0.2 log units, -0.048
- ERLIN2 (UniProt O94905) — within 0.2 log units, 0.009
- EEF1A1P5 (UniProt Q5VTE0) — within 0.2 log units, 0.006
- EIF2B4 (UniProt Q9UI10) — within 0.2 log units, 0.028
- FIBP (UniProt O43427) — within 0.2 log units, -0.018

The targets below were run with CC1=C(SC2=C1C(=N[C@H](C3=NN=C(N32)C)CC(=O)N)C4=CC=C(C=C4)Cl)C in the same assay as above.
Outline: as §1

Point of comparison: DTYMK (UniProt P23919), log2 fold change 0.014. Against it:
- ENY2 (UniProt Q9NPA8) — within 0.2 log units, -0.001
- GALNT2 (UniProt Q10471) — within 0.2 log units, -0.009
- EPB41 (UniProt P11171) — within 0.2 log units, -0.021
- GATAD2A isoform 3 (UniProt Q86YP4) — within 0.2 log units, -0.006
- FYB1 isoform 3 (UniProt O15117) — within 0.2 log units, 0.039
- EIF2B5 (UniProt Q13144) — within 0.2 log units, 0.007
- GBF1 (UniProt Q92538) — within 0.2 log units, 0
- EXO5 (UniProt Q9H790) — within 0.2 log units, -0.179
- GGA2 (UniProt Q9UJY4) — within 0.2 log units, 0.011
- DTWD1 (UniProt Q8N5C7) — within 0.2 log units, 0.075
- GAPVD1 (UniProt Q14C86) — within 0.2 log units, -0.067
- GGT7 (UniProt Q9UJ14) — within 0.2 log units, 0.017
- ERI1 (UniProt Q8IV48) — within 0.2 log units, -0.061
- GAMT (UniProt Q14353) — within 0.2 log units, -0.083
- FLT4 (UniProt P35916) — within 0.2 log units, -0.04
- FBXO30 (UniProt Q8TB52) — within 0.2 log units, 0.011
- G6PD isoform 2 (UniProt P11413) — within 0.2 log units, -0.002
- ELF2 (UniProt Q15723) — within 0.2 log units, -0.074
- DYNC1I2 isoform 5 (UniProt Q13409) — within 0.2 log units, -0.03
- ESYT2 (UniProt H7BXI1) — within 0.2 log units, 0.018
- FXR1 (UniProt P51114) — within 0.2 log units, -0.016
- GIGYF2 (UniProt Q6Y7W6) — within 0.2 log units, -0.054
- EXOC2 (UniProt Q96KP1) — within 0.2 log units, -0.018
- DST (UniProt Q03001) — within 0.2 log units, 0.042
- GAPVD1 isoform 6 (UniProt Q14C86) — within 0.2 log units, 0.002
- ENGASE (UniProt Q8NFI3) — within 0.2 log units, 0.017
- EGLN1 (UniProt Q9GZT9) — within 0.2 log units, -0.023
- EDC4 (UniProt Q6P2E9) — within 0.2 log units, 0.005
- EMC7 (UniProt Q9NPA0) — within 0.2 log units, 0.02
- FNTB (UniProt P49356) — within 0.2 log units, 0.135
- ERAL1 (UniProt O75616) — within 0.2 log units, 0.033
- ERLIN2 (UniProt O94905) — within 0.2 log units, -0.007
- EEF1A1P5 (UniProt Q5VTE0) — within 0.2 log units, 0.011
- EIF2B4 (UniProt Q9UI10) — within 0.2 log units, 0.079
- FIBP (UniProt O43427) — within 0.2 log units, 0

Reference: the supplement of paper PMC10849652
